# Measurements reported in the supplement of paper PMC11732987, “Enantioselective OTUD7B fragment discovery through chemoproteomics screening and high-throughput optimisation” (Communications Chemistry, 2025).
# Target: ATXN3 (UniProt P54252)
# Assay: log2 ratio of Biotin-Ahx-Ub-VS probe labelling (fragment/DMSO); higher = less target engagement (more negative = stronger competition), active = hit call of the paper (q ≤ 0.05, log2 ratio ≤ -1)
# Conditions: compound concentration: 200 uM; treatment time: 3 h
# Summary of the method: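 HEK293T lysate (495 µg per sample, in Tris/CHAPS/IGEPAL buffer with protease inhibitors) was exposed in triplicate for 3 h to fragment at 200 µM or to vehicle, then to Biotin-Ahx-Ub-VS at 0.5 µM final for 1 h. Labelled DUBs were enriched on NeutrAvidin, digested with LysC and trypsin, and analysed by diaPASEF LC-MS/MS. Spectronaut label-free quantities were normalised to the global median, and values are average log2 ratios of fragment over vehicle from an unpaired t-test. Only proteins with ≥2 unique peptides were used.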
# Chain of ATXN3 (P54252 whole entry, the tested form may be a part): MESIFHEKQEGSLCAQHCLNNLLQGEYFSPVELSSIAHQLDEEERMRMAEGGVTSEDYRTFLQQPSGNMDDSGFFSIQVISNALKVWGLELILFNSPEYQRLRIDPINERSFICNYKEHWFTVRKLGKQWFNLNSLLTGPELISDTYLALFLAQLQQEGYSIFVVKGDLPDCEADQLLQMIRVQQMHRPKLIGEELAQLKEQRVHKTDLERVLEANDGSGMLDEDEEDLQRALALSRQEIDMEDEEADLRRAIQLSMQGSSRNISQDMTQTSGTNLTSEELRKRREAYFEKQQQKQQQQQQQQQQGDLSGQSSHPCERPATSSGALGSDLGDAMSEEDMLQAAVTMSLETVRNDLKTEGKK
row,SMILES,log2 ratio of Biotin-Ahx-Ub-VS probe labelling
1,Cl.O=C(CCl)N1CCC(n2nc3ccccc3n2)CC1,-1.1 (active)
2,Cc1cccc(C)c1NC(=O)CCl,-0.224 (inactive)
3,CCN(C(=O)CCl)C1CCS(=O)(=O)C1 (stereo not given),-0.159 (inactive)
4,Cl.O=C(CCl)N[C@H]1C[C@@H](n2cccn2)C1,-0.161 (inactive)
5,Cc1ccc2nnc(CNC(=O)CCl)n2c1,-0.0879 (inactive)
6,O=C(CCl)Nc1ccc(N2CCCC2=O)cc1,0.0787 (inactive)
7,Cl.O=C(CCl)NCc1ccnc(Oc2ccccc2F)c1,-0.51 (inactive)
8,O=C(CCl)N1CCC(S(=O)(=O)c2ccc(F)cc2)CC1,-0.72 (inactive)
9,Cl.O=C(CCl)N1CCn2ncc(O)c2C1,-1.69 (active)
10,Cc1cccc(NC(=O)CCl)c1C,-0.243 (inactive)
11,CCN(C(=O)CCl)C1CCCCC1,-0.0119 (inactive)
12,O=C(CCl)NC1(c2ccc3c(c2)OCCO3)CCCC1,-0.252 (inactive)
13,O=C(CCl)N1CCN(C(=O)Nc2ccccc2)CC1,-0.281 (inactive)
14,O=C(CCl)NC(Cn1ccccc1=O)c1ccccc1 (stereo not given),-0.00539 (inactive)
15,CC1CCc2onc(CNC(=O)CCl)c2C1 (stereo not given),0.065 (inactive)
16,O=C(CCl)N1CCCCCC1c1ncon1 (stereo not given),-0.268 (inactive)
17,Cc1cccc(N(CCC#N)C(=O)CCl)c1C,0.0325 (inactive)
18,O=C(CCl)Nc1ccccc1C(F)(F)F,-0.449 (inactive)

row,SMILES,log2 ratio of Biotin-Ahx-Ub-VS probe labelling
1,Cc1ccccc1OCC(=O)N1CCN(C(=O)CCl)CC1,-0.894 (inactive)
2,CN(C)C(=O)c1ccc(CNC(=O)CCl)cc1,-0.0706 (inactive)
3,Cl.Cn1cnc2cc(CNC(=O)CCl)ccc21,-0.239 (inactive)
4,N#Cc1ccc(CNC(=O)CCl)cc1,-0.171 (inactive)
5,Cc1nc(CN2CCCN(C(=O)CCl)CC2)no1.Cl,0.224 (inactive)
6,Cc1ccc(C)c(NC(=O)CCl)c1,-0.548 (inactive)
7,Cc1cc(CC(C)NC(=O)CCl)n[nH]1 (stereo not given),-0.115 (inactive)
8,O=C(CCl)N1CCCN(C(=O)c2ccc(Cl)cc2)CC1,-0.712 (inactive)
9,Cl.O=C(CCl)NCCN1CCc2ccccc21,-0.887 (inactive)
10,CC1(NC(=O)CCl)CCS(=O)(=O)C1 (stereo not given),-0.753 (inactive)
11,N#Cc1ccc(Cl)cc1NC(=O)CCl,-0.113 (inactive)
12,O=C(CCl)N1CCCC1c1ccsc1 (stereo not given),-1.15 (active)
13,O=C(CCl)NCc1ccc(N2CCOCC2)nc1,-0.193 (inactive)
14,O=C(CCl)NCc1cccc(F)c1,-0.297 (inactive)
15,COc1ccccc1C(C)NC(=O)CCl (stereo not given),-0.0967 (inactive)
16,COc1ccc(Cl)cc1NC(=O)CCl,-0.592 (inactive)
17,O=C(CCl)N1CCC(c2nc3ccccc3o2)CC1,-0.627 (inactive)
